# From PubChem BioAssay (NCATS)
# Results filed as inconclusive are left out. Values without a mark were called inactive. Calls of active or inactive are those of the source. Calls follow the shape of the dose curve; as a rule, active = well fitted inhibition curve with a large enough effect; inconclusive = small, poorly fitted or top-dose-only effect; inactive = no such curve, though single readings can be large or run the other way.
# Target: Thioredoxin reductase 1, cytoplasmic (Rattus norvegicus) (UniProt O89049)
# Sequence (O89049 whole entry, looked up): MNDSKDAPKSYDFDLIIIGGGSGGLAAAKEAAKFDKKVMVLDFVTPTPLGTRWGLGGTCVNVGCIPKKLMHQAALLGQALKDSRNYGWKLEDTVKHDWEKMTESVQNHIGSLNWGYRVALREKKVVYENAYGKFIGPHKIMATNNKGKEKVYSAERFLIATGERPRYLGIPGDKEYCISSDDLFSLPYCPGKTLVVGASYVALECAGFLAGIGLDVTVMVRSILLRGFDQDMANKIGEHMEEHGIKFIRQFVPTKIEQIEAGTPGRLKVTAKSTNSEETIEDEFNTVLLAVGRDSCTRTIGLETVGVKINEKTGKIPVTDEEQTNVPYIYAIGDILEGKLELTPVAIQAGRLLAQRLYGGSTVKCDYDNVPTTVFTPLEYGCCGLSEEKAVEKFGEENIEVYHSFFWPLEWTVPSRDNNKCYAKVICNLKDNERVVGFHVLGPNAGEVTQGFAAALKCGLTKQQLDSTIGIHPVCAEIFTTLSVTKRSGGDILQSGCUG
# Assay: qHTS Assay for Inhibitors of Mammalian Selenoprotein Thioredoxin Reductase 1 (TrxR1) (AID 488773); also: nearly all actives have a fitted effect of over 40% in size
# Settings: purified TrxR1 enzyme activity; Potency: inhibition; series mostly up to 57.1 µM; activity change, negative = inhibition: at the top concentration
# Excerpt: The selenoprotein thioredoxin reductase (TrxR; EC 1.8.1.9) is a FAD containing homodimeric pyridine nucleotide-disulfide oxidoreductase with many cellular roles. Together with NADPH and its prime substrate thioredoxin (Trx), the enzyme forms the core of the Trx system. The mammalian Trx system exerts a wide spectrum of functions including redox regulation, antioxidant defense, regulation of transcription factors as well as support of cell growth and replication. Many of these functions involve the reduction of Trx, which may subsequently reduce a number of different substrates including ribonucleotide reductase, peroxiredoxins or NFkB. Mammalian TrxR itself also has a broad substrate specificity, reducing both protein and non-protein substrates, including low molecular weight compounds such as dehydroascorbate, lipoic acid, ubiquinone, and juglone. In addition, several drugs in clinical use for anticancer treatment are indeed known to target TrxR1.
# This BioAssay is a validation of an NADPH fluorescence-based, dual-purpose qHTS rTrxR1 assay designed to find potential inhibitors and substrates of rTrxR1. For this particular BioAssay, actives are potential inhibitors. See related BioAssay for substrate data deposition.
# Assay protocol: 2 uL of reagents (buffer in column 4 as negative control and 90 nM rTrxR1 in columns 1-3 and 5-48) were dispensed into Greiner black solid-bottom 1,536-well assay plates, followed by 1 uL of NADPH (400 uM final concentration) to each well. The plates were centrifuged at 1000 rpm for 15 seconds and subsequently incubated for 5 min at room temperature (~22 deg C) to allow for rTrxR1 reduction. Compounds (23 nL) were then transferred via Kalypsys pin tool equipped with 1536-pin array (10 nL slotted pins, V&P Scientific, San Diego, CA). In addition, a duplicate 2-fold serial dilution of the control compounds auranofin, a known gold-based TrxR1 inhibitor, and juglone (5-hydroxy-1,4-naphthoquinone), a natural TrxR1 substrate, were pin-transferred to columns 2 and 3, respectively. After incubation for 15 min at room temperature (~22 deg C), 1 uL of selenite (400 uM final concentration) were dispensed to each well. The plate was immediately transferred to a ViewLux high-throughput CCD imager (PerkinElmer), wherein kinetic measurements of NADPH fluorescence (Ex 340 nm, Em 450 nm) were acquired (8 minute kinetic read, see Table 1). Read 1 was utilized to assess the capacity of a compound to serve as an rTrxR1 substrate, i.e. a decrease in NADPH fluorescence compared to the no-compound background is an indication of a substrate behavior for that particular compound. For inhibitory activity of a compound, delta values, computed as the difference in fluorescence intensity between the first and last reads of an 8-minute time kinetic window, were used. All reagents were diluted in an assay buffer consisting of 50 mM Tris-HCl, pH 7.5, 2 mM EDTA, and 0.01% Tween-20.
# Throughout the screen, reagent bottle and all liquid lines were made light-tight to minimize reagent degradation. All screening operations were performed on a fully integrated robotic system (Kalypsys, San Diego, CA) containing one RX-130 and two RX-90 anthropomorphic robotic arms (Staubli, Duncan, SC). Library plates were screened starting from the lowest and proceeding to the highest concentration, and a 'double-pinning' step of the highest concentration was required to access higher concentrations of compounds. Vehicle-only plates, with DMSO being pin-transferred to the columns 5-48, were inserted uniformly at the beginning and the end of each library in order to monitor and record any shifts in the background, which can be affected by reagent dispensers or loss in enzyme activity over time. Screening data were corrected, normalized, and concentration-effect relationships were derived by using publicly-available curve fitting algorithms developed in-house (http://ncgc.nih.gov/pub/openhts).
# % is scaled to controls: 0 for no effect and ±100 for the full control effect; potency is read from the fitted curve at half-maximal effect.
Structure (SMILES),"activity change, negative = inhibition",Potency
CCN(CC)CCNC(=O)c1cc(Cl)c(N)cc1OC,2%,
NC(N)=NCCC[C@H](N)C(=O)O,5.01%,
Cc1cc(N)c2ccccc2[n+]1CCCCCCCCCC[n+]1c(C)cc(N)c2ccccc21,-22.6%,
CN1CCN(C2Cc3ccccc3Sc3ccc(Cl)cc32)CC1 (stereo not given),-2.38%,
CC(C)(C(=O)O)c1ccc(C(O)CCCN2CCC(C(O)(c3ccccc3)c3ccccc3)CC2)cc1 (stereo not given),5.46%,
CCN(CC)CCOC(=O)C1(C2CCCCC2)CCCCC1,-0.27%,
C=Cc1c(C)c2cc3[nH]c(cc4nc(cc5nc(cc1[nH]2)C(C)=C5CCC(=O)O)C(CCC(=O)O)=C4C)c(C)c3C=C,,13.4 µM (active)
Nc1cc(=O)[nH]c(N)n1,47%,
CC(C(O)c1ccc(O)cc1)N1CCC(Cc2ccccc2)CC1 (stereo not given),-4.47%,
CN(C)CCOC(C)(c1ccccc1)c1ccccn1 (stereo not given),-9.43%,
CN(C)CCC=C1c2ccccc2CCc2ccccc21,5.25%,
CC(C)(C)c1onc(OCP(=O)(O)O)c1CC(N)C(=O)O (stereo not given),,inactive
CC(CN(C)C)CN1c2ccccc2CCc2ccccc21 (stereo not given),-6.3%,
CNCCC(Oc1ccc(C(F)(F)F)cc1)c1ccccc1 (stereo not given),-20%,
CNC(=O)Oc1ccc2c(c1)[C@]1(C)CCN(C)[C@@H]1N2C,-1.27%,
C[C@]12CC[C@@H]3c4ccc(O)cc4CC[C@H]3[C@@H]1CCC2=O,6.64%,
CSc1ccc2c(c1)N(CCC1CCCCN1C)c1ccccc1S2 (stereo not given),-1.75%,
O=C1N=C(O)CN1/N=C/c1ccc(-c2ccc([N+](=O)[O-])cc2)o1,5.39%,
C[C@]12C[C@H](O)[C@H]3[C@@H](CCC4=CC(=O)CC[C@@]43C)[C@@H]1CC[C@@H]2C(=O)CO,6.74%,
CSc1ccc2c(c1)C(N1CCN(C)CC1)Cc1ccccc1S2 (stereo not given),-12.5%,

Structure (SMILES),"activity change, negative = inhibition",Potency
CC(C)C(=O)c1c(C(C)C)nn2ccccc12,2.62%,
Nc1ncnc2c1ncn2[C@@H]1O[C@H](CO)[C@@H](O)[C@H]1O,-6.81%,
CC(C)(C)[C@]1(O)CCN2C[C@H]3c4ccccc4CCc4cccc(c43)[C@@H]2C1,,inactive
CC1=C(CC(=O)O)c2cc(F)ccc2/C1=C\c1ccc(S(C)(=O)=O)cc1,12.2%,
C#CCN(C)Cc1ccccc1,-6.65%,
CCN(CC)CCCC(C)Nc1c2ccc(Cl)cc2nc2ccc(OC)cc12 (stereo not given),3.17%,
CNCCCC1c2ccccc2C=Cc2ccccc21,-14%,
CN(C)CCCN1c2ccccc2Sc2ccc(Cl)cc21,-8.22%,
NC1CCN(c2cccc(Cl)n2)CC1,6.62%,
OCc1cc(C(O)CNCCCCCCOCCCCc2ccccc2)ccc1O (stereo not given),-19.3%,
COc1ccc(Cl)cc1C(=O)NCCc1ccc(S(=O)(=O)NC(=O)NC2CCCCC2)cc1,8.43%,
CC[C@H]1CN2CCc3cc(OC)c(OC)cc3[C@@H]2C[C@@H]1C[C@H]1NCCc2cc(OC)c(OC)cc21,2.52%,
CCCn1cnc2c1c(=O)n(CCCCC(C)=O)c(=O)n2C,1.7%,
CN(C)CC[C@@H](c1ccc(Cl)cc1)c1ccccn1,-5.74%,
NC(=O)c1ncn([C@@H]2O[C@H](CO)[C@@H](O)[C@H]2O)n1,-8.87%,
OCCN1CCN(CCCN2c3ccccc3Sc3ccc(Cl)cc32)CC1,3.39%,
COCCOC(=O)C1=C(C)NC(C)=C(C(=O)OC/C=C/c2ccccc2)C1c1cccc([N+](=O)[O-])c1 (stereo not given),-16.2%,
CC(=O)OCC(=O)[C@@]1(O)CC[C@H]2[C@@H]3CCC4=CC(=O)CC[C@]4(C)[C@H]3C(=O)C[C@@]21C,-7.34%,
C[C@](N)(Cc1ccc(O)cc1)C(=O)O,-3.18%,
CCCCCCCCCCCCCCCC(=O)NCCO,-13.2%,
